# From PubChem
# TRPML1 ag: qHTS for Agonists of the Human Mucolipin Transient Receptor Potential 1 (TRPML1). Mucolipin-1 (Homo sapiens), Q9GZU1. TRPML1-expressing cells, Ca2+ dye fluorescence, FDSS. activation, % (concentration not given with the values). actives 0.12% (n = 410,000). AID 624414, 2012; in the data active means activation above about 50%; inconclusive means mostly about 30% to 49%
# Target sequence (Q9GZU1 whole entry, looked up): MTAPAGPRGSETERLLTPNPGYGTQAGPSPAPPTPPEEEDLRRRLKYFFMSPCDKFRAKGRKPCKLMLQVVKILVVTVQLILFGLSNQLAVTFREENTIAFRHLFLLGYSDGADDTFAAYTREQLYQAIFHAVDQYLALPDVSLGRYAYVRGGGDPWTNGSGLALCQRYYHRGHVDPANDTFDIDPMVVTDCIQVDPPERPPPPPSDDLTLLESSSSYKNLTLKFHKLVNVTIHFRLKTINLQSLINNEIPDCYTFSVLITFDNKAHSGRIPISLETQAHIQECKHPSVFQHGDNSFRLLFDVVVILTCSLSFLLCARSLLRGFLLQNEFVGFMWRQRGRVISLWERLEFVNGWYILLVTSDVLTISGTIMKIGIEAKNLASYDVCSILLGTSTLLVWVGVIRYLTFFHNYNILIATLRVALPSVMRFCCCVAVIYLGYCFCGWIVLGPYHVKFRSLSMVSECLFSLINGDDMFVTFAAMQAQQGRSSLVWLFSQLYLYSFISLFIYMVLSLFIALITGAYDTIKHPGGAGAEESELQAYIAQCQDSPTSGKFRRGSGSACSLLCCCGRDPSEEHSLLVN
#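 TRPML1-DL cells, Tet-induced overnight (~16 h, 37 degrees C), loaded 45-90 min at room temperature with Ca8 no-wash calcium dye plus quencher. FDSS fluorescence: 10 s baseline, compound pin-transfer, 110 s agonist read, then EC80 54-4 (4uM final) and 110 s antagonist read.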
# TRPML1 inh: qHTS for Inhibitors of the Human Mucolipin Transient Receptor Potential 1 (TRPML1) | Mucolipin-1 (Homo sapiens), Q9GZU1 | TRPML1-inducible cells, Ca2+ dye fluorescence, FDSS; active compounds read low; inhibition of EC80 agonist-evoked calcium signal | activity change, negative = inhibition, % (no concentration beside the values) | actives 0.02% (n = 390,000) | AID 624415, 2012; in the data active means activity change below about -50%; inconclusive means between about -30% and that limit;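 further: stimulus is agonist 54-4 at its EC80 concentration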
#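 Tet-induced TRPML1-DL cells loaded with Ca8 no-wash calcium dye were read kinetically on FDSS. Compound addition was followed by EC80 agonist 54-4 (4 uM final); inhibition was read over 110 s.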
# TRPV1 PAM: HTS Assay for Compounds that Act as Potentiators of the Vanilloid Receptor 1 | Transient receptor potential cation channel subfamily V member 1 (Homo sapiens), Q8NER1 | TRPV1-expressing cells, Fluo-8 calcium influx, capsaicin EC20 potentiation | potentiation, % at 8.33 µM | actives 0.02% (n = 320,000) | AID 540277, 2011; in the data active means potentiation above about 80%; inconclusive means between about 30% and that limit
#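 Fluo-8 calcium influx in TRPV1-expressing cells, kinetic read (ex 480/em 520 nm). Compound added and read 3 min for agonist activity, followed by capsaicin at EC20 final and 2 min further read for enhancement.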
# TRPV1 agonist: HTS Assay for Compounds that Act as Agonists of the Vanilloid Receptor 1; TRPV1-expressing cells, Fluo-8 calcium influx, agonist mode; actives 0.19% (n = 320,000); AID 540275, 2011; activation, % at 8.33 µM; in the data active means activation above about 80%; inconclusive means between about 30% and that limit
#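 Cells expressing TRPV1 were dye-loaded with Fluo-8 and read kinetically: 10 s baseline, 3 min after compound (agonist portion), then 2 min after EC20 capsaicin (allosteric enhancer portion). Calcium-bound dye fluorescence at 480/520 nm.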
# TRHR ag: qHTS for Small Molecule Agonists and Allosteric Enhancers of Human TRH Receptor: Primary Screen for Agonists | TRHR cells, calcium flux fluo-8, FDSS agonist mode | activation, % at 2 µM | actives 0.18% (n = 360,000) | Thyrotropin-releasing hormone receptor (Homo sapiens), P34981; in the data active means activation above about 30%
#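 TRHR-expressing cells loaded with fluo-8 calcium dye; 23 nL library compound pin-transferred, kinetic FDSS fluorescence (Ex 480/Em 530) recorded about 180 s for agonist-induced calcium release, before a 10 nM TRH EC20 addition for potentiator mode.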
# TRHR PAM: qHTS for Small Molecule Agonists and Allosteric Enhancers of Human TRH Receptor: Primary Screen for Enhancers; Thyrotropin-releasing hormone receptor (Homo sapiens), P34981; TRHR cells, fluo-8 calcium fluorescence, EC20 TRH enhancement; enhancement, % at 2 µM; actives 0.66% (n = 360,000); AID 493056, 2011; in the data active means enhancement above about 30%
#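 TRHR-expressing cells loaded with fluo-8 calcium dye were read kinetically (ex 480/em 530) during compound addition, then stimulated with an EC20 of TRH (10 nM final). Enhancement of the Gq-mediated intracellular calcium response was scored.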
# A number is an active result; - = inactive; ? = inconclusive; . = not tested or not shown. The list is not random: actives were taken first. Their share in the collection is about 0.99%.
SMILES,TRPML1 ag,TRPML1 inh,TRPV1 PAM,TRPV1 agonist,TRHR ag,TRHR PAM
O=C(CSc1nnc2scc(-c3ccccc3)n12)N1CCN(Cc2ccccc2)CC1,-,-,-,-,-,39.0
CC1(C)C2CCC1(CS(=O)(=O)N1CCC(C(N)=O)CC1)C(=O)C2 (configuration not stated),-,-,-,-,-,-
CCc1ccc2oc(-c3cccc(NC(=O)COc4ccccc4Cl)c3)nc2c1,-,-,.,.,-,43.3
CCN(C(=O)COC(=O)Cc1coc2cc(C)ccc12)c1c(N)n(Cc2ccccc2)c(=O)[nH]c1=O,-,-,-,-,-,-
Cc1ccc(C)c(NC(=O)CSc2cccc3cccnc23)c1,-,-,?,-,-,-
COc1ccc(NC(=O)c2ccco2)cc1NC(=O)c1ccc(C)cc1,-,-,-,-,-,-
Cc1cccc(N2CCN(C(=O)c3ccccn3)CC2C)c1 (configuration not stated),-,-,-,?,-,-
COc1cc(S(=O)(=O)N2CCCN(C)CC2)ccc1NC(C)=O,-,-,-,-,-,30
Cc1nn(Cc2ccc(Br)cc2)c(C)c1NC(=O)c1nn(C)cc1Cl,-,-,-,-,-,30.9
Cc1cc2c(s1)c1cnn(Cc3cccc4cccnc34)c(=O)c1n2C,.,.,.,.,-,-
COc1ccc(CC(=O)NCc2ccc(-n3cccc3)cc2)cc1OC,-,-,-,81,-,-
COc1ccccc1C1N=C(Nc2nc3ccccc3o2)NC2=C1C(=O)CC(C)(C)C2 (configuration not stated),-,.,.,.,.,.
CC(C)C(=O)Nc1sc2c(c1C(N)=O)CCN(Cc1ccccc1)C2,-,-,-,-,-,-
CCn1ncc(Cl)c1C(=O)NC(=S)Nc1ccccc1Br,-,-,-,-,-,-
Brc1c(CSc2nc3ccccc3s2)nc2ncccn12,-,-,-,-,-,-
COc1cc(Cl)c(C)cc1NC(=O)COc1ccccc1[N+](=O)[O-],-,-,-,-,-,32
Nc1nc(COc2ccc(Cl)cc2)cs1,-,-,-,-,-,38
CCCN(C(=O)c1cc2c(=O)n(CC)c3ccccc3c2s1)c1ccccc1F,-,-,.,.,-,-
Cc1ccc(CNC(=O)Nc2cc(C(=O)NCc3cccc(F)c3)ccc2N2CCCC2)cc1,-,-,.,.,-,-
CCOc1cc(/C=N/NC(=O)c2ccc(CN3CCOCC3)cc2)ccc1OC,-,-,-,-,-,-
COC(=O)CSC1=NS(=O)(=O)c2ccccc21,-,-,-,-,-,39
COc1cc(NC(=O)Cn2ccn(-c3cc(C)cc(C)c3)c(=O)c2=O)cc(OC)c1,-,-,.,.,-,-
N#Cc1cc(C(=O)c2ccccc2O)cn(-c2nccs2)c1=O,64.2,-,-,87.1,292.2,30.3
COc1ccccc1C(=O)Nc1ccncc1,-,-,-,-,-,35
CCOC(=O)/C(C(=Nc1ccccc1)Nc1ccccc1)=C(\C)O,-,-,-,-,-,-
SMILES,TRPML1 ag,TRPML1 inh,TRPV1 PAM,TRPV1 agonist,TRHR ag,TRHR PAM
CN(CC(=O)Nc1ccc(N2CCOCC2)cc1)C(=O)CCCOc1ccc(Cl)cc1Cl,-,-,-,-,-,40
N#Cc1nc(Nc2cc(F)cc(F)c2)nc(Nc2cc(F)cc(F)c2)n1,.,.,.,.,-,-
COc1cc(/C=C2/SC(=S)N(Cc3ccccc3)C2=O)ccc1OCC(=O)O,-,-,-,-,-,-
COc1ccc(N(CC(=O)NC2CCCCC2)C(=O)c2ccc(C)s2)cc1OC,-,-,-,-,-,32
COc1ccc(/C=C(\NC(=O)c2ccccc2)C(=O)NC2CCCCC2)cc1,-,-,.,.,-,-
CCCC(c1nnnn1Cc1cccs1)N1CCN(c2nc3ccccc3s2)CC1 (configuration not stated),61.1,-,?,-,-,-
Cc1nc2sccn2c(=O)c1S(=O)(=O)NCc1ccc(F)cc1,-,-,.,.,-,-
CCOC(=O)CSc1nc2sc3c(c2c(=O)n1-c1ccc(OC)cc1)CCN(C)C3,-,-,-,-,-,-
CCOC(=O)C1=C(CN2CCN(c3cc(C)ccc3C)CC2)NC(=O)NC1c1ccccc1 (configuration not stated),-,-,.,.,-,-
CCc1cc2c(s1)c1cnn(Cc3ccccc3F)c(=O)c1n2C,.,.,.,.,-,-
COc1ccc(CCc2c[nH]c(=O)c3cncnc23)cc1OC,-,.,.,.,.,.
Cc1cc(N)c(NC2=CC(=O)CC(C)(C)C2)cc1C,59.5,-,?,-,-,-
COC(=O)c1cc(Br)c(=O)n(CC(C)C)c1,-,-,-,-,-,31
COc1ccc(Nc2nc(C)nc(N)c2S(=O)(=O)c2ccccc2)cc1,-,-,.,.,-,-
N#CC(C#N)=C(N)CSc1cccc[n+]1[O-],-,-,-,-,-,35
CC1CCc2c(sc(NC(=O)CCCOc3ccccc3)c2C(N)=O)C1 (configuration not stated),-,-,.,.,-,-
O=S(=O)(/C=C/c1ccccc1)Nc1ccc(F)cc1,-,-,-,-,-,31
O=C(O)C1CC(c2ccc(F)cc2)=NO1 (configuration not stated),-,-,-,-,-,-
CCOc1ccc(CN(C(=O)c2cc(=O)c3cc(Cl)ccc3o2)C2CCS(=O)(=O)C2)cc1 (configuration not stated),-,-,.,.,-,-
O=c1c(/C=C(\O)c2ccc(F)cc2)nc2ccccc2n1-c1ccccc1,-,-,-,?,76,-
Cn1c2ccsc2c2ncn(Cc3ccc(F)cc3)c(=O)c21,.,.,.,.,-,36.0
C[C@@H](C(=O)Nc1ccc2ccccc2c1)[C@H]1C[C@]1(C)[C@H](N)c1ccccc1,-,-,.,.,.,.
